Assay outcomes deposited in PubChem by The Scripps Research Institute Molecular Screening Center.
TEAD-YAP block = TEAD-YAP interaction inhibition; HEK-TIYL cells, TEAD-Gal4/YAP UAS-luciferase luminescence; inhibition, % at 9.12 µM; 1.4% of 640,000 active; AID 1259422; in the data active = inhibition above about 32%;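 note: 0% = median of test compound wells and 100% = reference inhibitor wells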
MITF primary = inhibitors of human MITF; O75030; AlphaScreen MITF homodimerization, bead proximity signal; inhibition, % at 2.6 µM; 0.91% of 650,000 active; in the data active = inhibition above about 50%;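 note: 0% = vehicle wells with protein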
GPR151 activ = human GPR151 activation; Q8TDV0; AID 1508602; 1% of 650,000 active; activation, % at 11.2 µM; PathHunter beta-arrestin GPR151 cells, luminescence; in the data active = activation above about 4.9%;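 note: 0% = median of compound wells and 100% = cells with positive control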
FBW7 activator = human FBW7 E3 ligase activation, primary screen | Q969H0 | AlphaScreen FBW7–phospho-cyclin E peptide binding, activator screen | normalized activity (activation), % at 26.1 µM | 0.13% of 650,000 active | AID 1259310; in the data active = normalized activity above about 1.9%;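 note: purified mutant Fbw7 with reduced substrate affinity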
Target sequence (Q969H0 whole entry, looked up): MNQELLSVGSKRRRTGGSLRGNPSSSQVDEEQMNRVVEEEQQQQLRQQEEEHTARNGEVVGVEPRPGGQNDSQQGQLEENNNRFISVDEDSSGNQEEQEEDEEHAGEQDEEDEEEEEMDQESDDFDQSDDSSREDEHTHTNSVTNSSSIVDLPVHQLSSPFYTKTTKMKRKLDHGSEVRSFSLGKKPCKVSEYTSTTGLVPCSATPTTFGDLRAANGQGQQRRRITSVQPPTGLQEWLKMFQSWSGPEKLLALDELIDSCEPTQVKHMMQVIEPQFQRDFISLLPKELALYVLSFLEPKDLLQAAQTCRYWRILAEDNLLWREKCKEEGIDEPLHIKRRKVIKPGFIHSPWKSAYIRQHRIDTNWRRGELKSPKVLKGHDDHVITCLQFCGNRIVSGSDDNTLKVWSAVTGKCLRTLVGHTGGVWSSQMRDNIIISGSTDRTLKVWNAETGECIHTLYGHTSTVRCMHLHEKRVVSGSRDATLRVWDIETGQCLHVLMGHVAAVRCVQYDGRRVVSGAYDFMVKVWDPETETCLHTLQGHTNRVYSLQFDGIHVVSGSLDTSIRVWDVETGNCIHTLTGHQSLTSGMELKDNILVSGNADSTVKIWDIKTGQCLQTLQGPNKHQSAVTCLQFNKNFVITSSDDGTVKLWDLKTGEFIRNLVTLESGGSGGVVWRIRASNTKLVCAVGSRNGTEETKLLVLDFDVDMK
Active calls of the source: *; ! = not active in a repeat. Hits are enriched below; roughly 3.5% of the tested compounds scored in any of these assays.

SMILES	TEAD-YAP block	MITF primary	GPR151 activ	FBW7 activator
Nc1c2ccccc2nc2ccccc12 (tested in a mixture with another compound)	71*	-2	-1	0
CC(C)NC(=O)c1cnc(N2CCN(c3ccccn3)CC2)c2ccccc12	11	-7	1	0
Cn1ncc2cc(Nc3ncc4ccc(-c5cn[nH]c5)cc4n3)ccc21	71*	22	4	0
Cn1c(NCc2ccncc2)nc2ccccc21	-4	-22	0	0
CCOc1ccc(NC(=O)CSc2ncc(-c3cccc(Cl)c3)o2)cc1	13	11	-1	0
COc1ccccc1NC(=O)Cn1c(C)cc(=O)c2cccc(C)c21	3	-1	1	0
COc1cccc(C(=O)NNS(=O)(=O)c2ccccc2[N+](=O)[O-])c1	2	-4	3	0
Cc1ccc(-c2noc(CNC(=O)c3ccccc3F)n2)cc1	15	-19	2	0
COc1cccc(/C=C/C(=O)c2c(C)cc(C)[nH]c2=O)c1O	1	2	0	0
COc1ccc(-c2c(NCc3ccccc3)oc3c2c(=O)n(C)c(=O)n3C)cc1OC	1	3	0	0
CCCCNS(=O)(=O)c1ccc2nc(-c3cccs3)cc(C(=O)O)c2c1	-3	-8	1	0
O=C(CN1CC[n+]2c(-c3cccs3)csc21)c1ccccc1	32*	9	0	0
COc1ccc(-c2cnc(SCC(=O)Nc3cccc(F)c3)n2C)cc1	33*	8	-1	0
COc1ccc(-c2c(Nc3cccc(SC)c3)c(=O)c2=O)cc1	61*	15	1	1
Cc1cccc(N2CCN(C(=O)c3ccc4c(c3)NC(=O)c3ccccc3N4)CC2C)c1 (centres undefined)	-4	1	2	0
O=C(c1ccccc1)N1CCN(CC2CC=CCC2)CC1 (centres undefined)	-4	41	-1	0
Cc1cc(-c2cnc(N3CCCC3)nc2C2CCN(C(=O)c3scnc3C)CC2)on1	60*	-4	1	0
CCN(CC)C(=O)c1oc2ccc(S(=O)(=O)N3CC(C)CC(C)C3)cc2c1C (centres undefined)	40*	7	0	0
COc1ccc(CNc2ccnc3c(-c4ccccc4)cnn23)cc1	-18	2	-1	1.9*
CCCCCN1C(=O)C(=O)c2ccccc21	-1	-3	2	0
CCN(CC)CCn1nc2c3c(cccc3c1=O)-c1ccccc1-2	81*	9	2	0
CC(=O)Nc1ccc(NC(=O)c2ccc3nc(-c4cccc(C(C)=O)c4)sc3c2)cc1	1	-17	-1	0
CCN(CC)CCNc1ccc(CO)c2sc3ccccc3c(=O)c12	34*	12	2	0
CCOC(=O)c1[nH]c(C)c(C(=O)Nc2ccc(OC)cc2OC)c1C	44*	6	1	0
O=C(CC1CCCCC1)Nc1c2c(nn1-c1ccc(F)cc1)CSC2	-4	-7	0	0
SMILES	TEAD-YAP block	MITF primary	GPR151 activ	FBW7 activator
Cc1ccc(-n2[nH]c(=O)c(-c3ccccn3)c2C)cc1	52*	7	-5	0
COc1ccc(/C=C2/SC(=N)N(c3cc(C)ccc3C)C2=O)cc1	38*	8	2	0
C[C@@H]1CN(c2nncc(-c3cccc(C(F)(F)F)c3)n2)C[C@H](C)O1	0	13	-1	0
N=C(N)c1ccc(OCCCCCOc2ccc(C(=N)N)cc2)cc1	44*!	-20	2	0
CCc1ccc2[nH]c(=O)c(CN(CCN3CCOCC3)C(=O)NCc3ccccc3)cc2c1	-1	0	0	0
CCC(C)NC(=O)C1=C(C)C(=O)OC12CCCCCC2 (centres undefined)	8	15	-1	0
NS(=O)(=O)c1ccc(N/N=C/c2ccc3c(c2)OCCO3)cc1	-68	22	-2	0
Cc1ccc(C(C)CCN2CCC3(CCC(CNC(=O)c4ccccc4)O3)CC2)o1 (centres undefined)	2	15	1	0
O=C(c1nccc2ccccc12)N1CCC(n2nnc3ccccc3c2=O)CC1	-5	16	-1	0
O=C(c1ccccc1F)N1CCN(Cc2ccc(Br)cc2)CC1	19	50	-1	0
CCOc1ccc(NC(=O)c2cc(OC)c(OC)c(OC)c2)cc1	55*	-2	1	0
Fc1cnc(N/N=C/c2cccs2)nc1N1CCOCC1	45*	8	-4	0
O=C(Nc1ccc(Cl)cc1Cl)c1cc(F)ccc1[N+](=O)[O-]	76*	4	-2	0
COc1ccc(/C=C/c2ccc(N)cc2)cc1	41*	13	-1	0
CC1CCC(C(C)C)C(OC(=O)Cn2c(-c3ccccc3)[n+](C)c3ccccc32)C1 (centres undefined)	83*	4	1	0
Oc1ccc(CCNc2ccnc(Nc3ccc(C(F)(F)F)cc3)n2)cc1	1	-7	2	0
O=C(Nc1cccc(OC(=O)c2cccc(S(=O)(=O)N3CCOCC3)c2)c1)c1ccc(Br)cc1	35*	6	1	0
COc1ccc2cc(-c3cc(C(=O)N4CCN(CCO)CC4)c4ccccc4n3)ccc2c1	70*	-1	-1	0
COC(=O)c1ccc(S(=O)(=O)N2CCCc3ccccc32)cc1	62*	-12	2	0
CC(C)Oc1ccc(CC(=O)c2ccc(O)cc2O)cc1	66*	-3	-2	0
Cc1ccc(N2CCOCC2)cc1	4	11	1	0
O=C(O)C1=C(C(=O)Nc2ccc3c(c2)OCCO3)CCCC1	55*	3	0	0
CCCOc1ccc(/C=N/Nc2nc(C)cc(=O)[nH]2)c(O)c1	86*	34	2	-1
Cc1ccc(O)c(N/C=C/C(=O)c2ccc(F)cc2)c1	-57	13	-1	0
CCCNC(=O)CN(C)S(=O)(=O)c1ccc2nc(-c3ccccc3)[nH]c2c1	-2	-6	1	0
SMILES	TEAD-YAP block	MITF primary	GPR151 activ	FBW7 activator
Cc1cc(NCCOc2ccccc2)nc(Nc2ccc(N3CCOCC3)cc2)n1	43*	4	-2	0
Fc1cc(-c2ccnc(Nc3ccc(-n4cnc(-c5ccc(Cl)cn5)n4)cc3)n2)cc(N2CCOCC2)c1	6	13	1	0
COC(=O)[C@@H]1C[C@@H](NC(=O)c2ccc3ccccc3c2O)CN1Cc1cc(F)ccc1F	42*	1	0	0
Cc1ccc(C(=O)COC(=O)c2cc(-c3ccc(C)c(C)c3)nc3ccc(C)cc23)cc1	7	1	0	0
CCOC(=O)c1c(NC(=O)CSc2nnc(CNC(=O)c3ccc([N+](=O)[O-])cc3)n2C2CCCCC2)sc2c1CCCC2	-8	8	0	0
CCN(CC)c1ccc(/C=N\Nc2ncc(F)c(N3CCOCC3)n2)c(O)c1	37*	62*	0	-1
CCS(=O)(=O)N1CCN(Cc2ccc(OC)c(OCc3ccccc3)c2)CC1	5	37	1	0
C=CCNC(=O)/C(C#N)=C/c1c(Oc2ccccc2C)nc2c(C)cccn2c1=O	41*	9	1	0
CC(=O)NCCNCc1c(C(=O)N2CCc3ccccc3C2)nc2ccc(Cl)cn12	-5	-4	1	0
